Bioassay records deposited in PubChem by The Scripps Research Institute Molecular Screening Center.
UHRF1 MBD2 ctr: UHRF1 methylated DNA binding inhibitors, primary screen, counter-screen for MBD2 inhibitor project, biochemical, TR-FRET, human UHRF1, single concentration; inhibition, % at 4.4 µM; UHRF1 binding to methylated oligo; E3 ubiquitin-protein ligase UHRF1 (Homo sapiens), Q96T88; 370,000 compounds, 0.75% hits; in the data active = inhibition above about 21%;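 also: UHRF1 SRA domain binding a hemimethylated CpG hairpin DNA probe; 0% = median of test compound wells and 100% = reference inhibitor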
MBD2 DNA inh: inhibitors of MBD2 binding to methylated DNA, primary screen, biochemical, TR-FRET, DNA-binding domain, human. Methyl-CpG-binding domain protein 2 (Homo sapiens), Q9UBB5. MBD2 binding to methylated oligonucleotide. inhibition, % at 4.4 µM. 370,000 compounds, 0.31% hits; in the data active = inhibition above about 13%
TCR-CD3 inh: inhibitors of human TCR-CD3 interaction, primary screen, biochemical, fluorescence, TAMRA-labeled TCR probe. T-cell receptor (TCR). inhibition, % at 9.4 µM. 360,000 compounds, 0.37% hits. AID 651800, 2012; in the data active = inhibition above about 19%;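 also: recombinant mutant TCR 2C K166C tagged with TAMRA read by polarization; 0% = receptor in buffer alone and 100% = receptor with positive control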
Rin1-Abl PPI inh: inhibitors of Rin1-Abl protein binding, primary screen, biochemical, TR-FRET. AID 588664, 2011. 360,000 compounds, 0.4% hits. inhibition, % at 7.35 µM; in the data active = inhibition above about 5%, passing the limit was not always enough
LEDGF integ inh: blockers of LEDGF/p75-dependent integrase strand transfer – biochemical, TR-FRET, high throughput, primary screen; HIV-1 integrase (with human LEDGF/p75); TR-FRET IN-LEDGF/p75 DNA integration, Eu/Cy5; inhibition, % at 3.7 µM; 370,000 compounds, 0.64% hits; AID 743269, 2014;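 active = inhibition above the screen-wide mean plus 3 SD, cut at about 13% in these data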;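 also: signal is the Cy5 over europium emission ratio at 671 and 618 nm; 0% = plate median of compound wells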
IN multimer act: HIV-1 IN multimer formation enhancers, counter-screen for LEDGF/p75 integration inhibitor project, biochemical, TR-FRET. TR-FRET HIV-1 integrase multimerization. 2,000 compounds, 17% hits. activation, % at 7.7 µM. AID 1053131, 2014. shares compounds with LEDGF integ inh; in the data active = activation above about 8.9%
TR-FRET interf: TR-FRET optical interference artefacts, confirmation, artefact control for LEDGF/p75-dependent integration inhibitor project, biochemical, HIV-1 IN multimerization; shares compounds with LEDGF integ inh; TR-FRET optical interference counterscreen; inhibition, % at 7.7 µM; 2,000 tested, under 10 active;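 active = inhibition above the mean over all tested compounds plus 3 SD, which no compound reached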;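 also: 0% = integrase with antibodies and DMSO and 100% = antibodies without integrase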
LEDGF integ conf: inhibitors of HIV-1 IN-LEDGF/p75 DNA integration, confirmation, biochemical, TR-FRET; shares compounds with LEDGF integ inh; TR-FRET LEDGF/p75-dependent HIV-1 integration; inhibition, % at 3.7 µM; 2,000 compounds, 36% hits; AID 1053136, 2014; in the data active = inhibition above about 14%
Starred values were filed as active, the others as inactive; · = no result given. In the library only some 2% were active in any assay of this set; here they are far more common.

SMILES	UHRF1 MBD2 ctr	MBD2 DNA inh	TCR-CD3 inh	Rin1-Abl PPI inh	LEDGF integ inh	IN multimer act	TR-FRET interf	LEDGF integ conf
CCC(=O)N(Cc1cc2cc(OC)ccc2[nH]c1=O)c1ccccc1OC	1.8	-0.4	0.5	3.8	-0.2	·	·	·
COC(=O)C1=C(O)/C(=C\c2ccc(CNC(=O)C(=O)Nc3ccc(C)c(C)c3)o2)N=C1C	8.9	1.7	-1.7	-1.7	41.1*	4.2	-21.3	6.5
CNc1ccc(Br)cc(C(=O)/C=C/c2cccc(OC)c2OC)c1=O	1.4	-5.7	9.8	2.8	15.6*	2.2	-11.2	27.1*
CC(C)[C@H](NC(=O)c1ccco1)C(=O)N1CCC[C@H]1C(=O)NCc1ccccc1	-2.7	-6.6	3.1	·	1.6	·	·	·
Oc1ccc(Nc2ccccc2F)c2cccnc12	-3.2	-15.7	·	·	34.2*	1.6	-8.2	1.2
CC(NC(=O)C1CCN(C(=O)c2ccc(F)cc2)CC1)c1ccc(-n2ccnc2)cc1 (stereo not drawn)	0.5	5.3	-7.6	0.7	-4.5	·	·	·
Cc1ccc(NC(=O)CCc2ccccc2)cc1C	-2.7	-1.2	-0.3	2.1	72.4*	-0.5	2.4	-1.1
Cc1cc(Br)ccc1SCC(=O)OCC(=O)Nc1ncc(C(F)(F)F)cc1Cl	4.7	5.0	1.5	-2.7	0.1	·	·	·
CC(C)C[C@H](NC(=O)c1ccc(Cl)cc1Cl)C(=O)N1CCC[C@H]1C(=O)NCc1ccccc1	-0.6	0.8	-3.4	·	-0.8	·	·	·
S=c1[nH]nc(-c2cc(-c3ccco3)[nH]n2)n1-c1ccccc1Cl	16.6	2.7	3.0	2.9	13.6*	1.7	-8.5	15.1*
N#CC1C(=O)Nc2cccnc21 (stereo not drawn)	3.1	-8.2	5.2	2.4	27.4*	3.1	-11.3	5.0
Cn1ccnc1SCC(=O)c1cc2ccccc2o1	-3.7	-4.0	-1.9	1.4	24.6*	7.1	-25.3	7.2
O=c1cc(-c2ccccc2)nc(Sc2ccc([N+](=O)[O-])cc2[N+](=O)[O-])[nH]1	-1.0	-5.5	4.5	-0.6	-0.9	·	·	·
COC(=O)[C@]12C[C@H](CC(=O)NCCCCc3ccccc3)C(=O)N(Cc3ccco3)C1=C[C@H](C(C)(C)C)O[C@@H]2C	-3.7	0.8	·	·	1.2	·	·	·
CN(CC(=O)Nc1cccc(Cl)c1)C1=NS(=O)(=O)c2ccccc21	1.1	-4.4	-5.0	-1.3	4.3	·	·	·
O=[N+]([O-])c1cccc(-c2nc(NCc3ccccc3)c3ccccc3n2)c1	2.0	0.8	-3.8	-1.4	2.1	·	·	·
COCCn1c(N)c(S(=O)(=O)c2cccs2)c2nc3ccccc3nc21	12.0	-4.8	-5.6	2.7	13.9*	0.5	-2.5	-4.1
CC(=O)c1c(C)[nH]c(C(=O)OCC(=O)Nc2cccnc2Cl)c1C	1.7	7.6	-3.5	5.2	24.0*	-3.4	12.3	3.1
O=C(Nn1cnnc1)c1cc(Cl)cc(Cl)c1	-0.5	1.8	7.8	-1.5	1.4	·	·	·
Cc1ccc(CNC(=O)COc2ccc(S(=O)(=O)N3CCOCC3)cc2)cc1	1.2	-5.1	-9.5	-0.6	1.3	·	·	·
O=C1NC2(CCCCCC2)C(=O)N1Cc1ccccc1Cl	1.8	5.6	-1.5	-0.3	27.9*	-0.7	3.4	-6.7
COc1cccc(CNC(=O)CCC2CCCN(C(=O)c3ccc(OC)c(F)c3)C2)c1 (stereo not drawn)	1.5	-5.4	0.8	-1.9	-1.4	·	·	·
COc1ccc(C(=O)N2CCC(CCC(=O)Nc3cccc(C)c3)CC2)cc1	0.5	-1.4	10.3	1.6	0.3	·	·	·
CN(C)CCCNc1cc(O)c2ncccc2c1	-0.5	-5.7	-8.7	6.8	29.5*	-4.5	22.4	39.9*
CCN1C(=O)[C@H]2[C@@H](c3ccc(Cl)cc3)N3C(=O)CN(CC4CC4)C(=O)[C@@]3(Cc3ccccc3)[C@H]2C1=O	2.9	0.3	-0.2	-1.1	-2.1	·	·	·
SMILES	UHRF1 MBD2 ctr	MBD2 DNA inh	TCR-CD3 inh	Rin1-Abl PPI inh	LEDGF integ inh	IN multimer act	TR-FRET interf	LEDGF integ conf
O=C(Cn1cnc([N+](=O)[O-])n1)c1ccc(O)c(O)c1	14.0	4.8	7.7	-0.5	40.5*	9.9*	-35.3	22.2*
O=C(Nc1ccc(N2CCCCC2)cc1)c1cccnc1	1.0	-4.2	-4.8	-0.7	-4.8	·	·	·
COC(=O)C1=C(N)N(c2ccccc2C(F)(F)F)C2=C(C(=O)CCC2)C1c1ccc2c(c1)OCO2 (stereo not drawn)	-3.0	0.8	0.7	0.0	32.7*	0.4	-1.5	-7.8
COc1ccc2nc(/C=N/NC(=O)[C@@H]3CCCN3C(=O)OC(C)(C)C)ccc2c1	2.3	0.3	-4.5	1.2	4.2	·	·	·
Cc1ccc(Nc2ccc(NCc3ccccc3)nn2)cc1C	7.5	1.7	-7.7	-4.7	46.9*	1.5	-7.5	-3.9
Cc1nc(N/N=C/c2cccc(F)c2)cc(N2CCOCC2)n1	0.9	-3.8	-3.7	0.0	-1.8	·	·	·
CC1C(=O)N(Cc2cn(CCC3OCCO3)nn2)CCS(=O)(=O)N1Cc1ccc(-c2ccccc2)cc1 (stereo not drawn)	-2.3	-0.3	1.9	-0.8	1.1	·	·	·
Cc1ccc(-c2nn(-c3ccccc3)cc2CO)o1	0.4	-5.5	1.3	-1.7	15.4*	-0.1	0.4	4.0
Cc1csc(NC(=O)c2cc(-c3ccco3)nc3ccccc23)n1	14.0	5.4	8.5	1.3	26.0*	11.2*	-56.2	48.0*
CCNC(=O)COC(=O)c1cc(-c2ccco2)nc2ccccc12	8.3	4.8	9.7	-0.2	13.5*	7.3	-36.7	28.7*
O=C(NC1CCCCC1)C(c1ccccc1)N(C(=O)c1csnn1)C1CCCC1 (stereo not drawn)	-1.8	1.9	8.0	1.1	3.8	·	·	·
COC(=O)/C(C#N)=C/c1ccc(OC(=O)c2ccccn2)cc1	1.3	0.1	-24.4	-1.2	14.3*	0.5	-2.3	-0.4
CC1(c2nnc(-c3ccc(Cl)cc3)o2)CC(c2ccncc2)=NO1 (stereo not drawn)	-1.9	0.8	4.3	4.0	-1.2	·	·	·
CCOC(=O)c1cc2c(=Cc3ccc(N(C)C)cc3)c3ccccc3n2[n+]1C	30.0*	1.9	-22.1	-7.7	21.1*	20.3*	-72.7	53.7*
